# From PubChem BioAssay
# Compounds with a hit are over-represented: about 11% of the library has one in this group of screens.
# Pf growth 96h: Primary qHTS for delayed death inhibitors of the malarial parasite plastid, 96 hour incubation; hit rate 6.9% among 320,000; Potency, µM (highest dose often 28.7 µM), for the others: top-dose activity change, negative = inhibition, hits mostly inhibitors; P. falciparum luciferase reporter growth, 96 h
#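 P. falciparum expressing integrated firefly luciferase grown in erythrocytes (2% hematocrit, 0.05% parasitemia final) with compounds for 96 hours at 37 C, 5% CO2. Growth inhibition read as loss of luminescence after adding luciferase detection reagent.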
# HCV inh: qHTS Assay for Inhibitors of Hepatitis C Virus (HCV). Potency, µM (doses to about 41.8 µM), inactives show top-dose activity change, negative = inhibition, actives largely listed as inhibitors. hit rate 3.4% among 340,000. Huh7.5.1 HCVcc-Cre infection, luciferase reporter, 44 h. AID 651820, 2012
#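 A cell-based infection assay in which seeded cells (1,000 per well) receive test compound after 4 h, are inoculated with HCVcc-Cre at approximately 0.5 moi, and are incubated 44 h before luminescence detection.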
# Pf growth 48h: Primary qHTS for delayed death inhibitors of the malarial parasite plastid, 48 hour incubation. P. falciparum luciferase growth in erythrocytes, 48 h. hit rate 5.9% among 310,000. Potency, µM (top dose mostly 28.7 µM), for the others: at the highest dose activity change, negative = inhibition, most hits filed as inhibitors
#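 Compounds are pin-transferred into medium, infected erythrocytes (2% hematocrit, 0.1% parasitemia final) are added, and plates sit one parasite generation at 37 C in 5% CO2. Detection reagent is then added and luminescence measured.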
# AMA1-RON2 inh: qHTS for Inhibitors of AMA1-RON; Towards Development of Antimalarial Drug Lead: Primary Screen; AlphaScreen AMA1-biotinylated RON2 peptide binding; Potency, µM (top dose mostly 58.2 µM), without a hit: at the highest dose activity change, negative = inhibition, usual class: inhibitors; hit rate 0.2% among 360,000; AID 720542, 2013;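 note: 0% = vehicle wells and -100% = peptide control; nearly all actives have a fitted effect of over 45% in size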
#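 AMA1 (3D7) with his tag at 25 nM final met compounds first, then biotinylated RON2 peptide at 25 nM; detection used donor plus acceptor beads, 10 µg/mL apiece, read by AlphaScreen after 30 min at room temperature.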
# The depositor's hits bear a star; ? = inconclusive; · = no result shown; ! = not active in a repeat; [ ] = remark or other dose. Calls come from the whole dose curve; as a rule, active = well fitted curve in the direction sought with a large enough effect; inconclusive = small, poorly fitted or top-dose-only effect, or another doubt; inactive = no such curve, though single readings can be large; an effect the other way counts as inactive or inconclusive. Unless noted, % is set by controls: 0 for no effect and ±100 for the full control effect; potency is the fitted concentration of half-maximal effect.
SMILES,Pf growth 96h,HCV inh,Pf growth 48h,AMA1-RON2 inh
O=C(Nc1cccc(C(F)(F)F)c1)c1ccc2sc([C@H]3C[C@H](O)[C@@H](CO)O3)nc2c1,·,·,·,10.1%
c1ccc2c(c1)nc(N1CCOCC1)c1ccccc12,-17.6%,?,?,12.9%
Cc1ccc(N(C)C(=O)CCS(=O)(=O)c2ccc3c(c2)oc(=O)n3C)cc1,14.7µM*,0.0%,21.5%,-7.2%
O=S1(=O)C=C(Sc2nnc(-c3ccccc3)o2)c2ccccc21,2.1%,10µM*,3.7µM*,2.5%
NC1CCN(c2c(F)cc3c(=O)c(C(=O)O)cn(C4CC4)c3c2Cl)C1 (stereo not given),0.738µM*,-7.9%,5.86µM*,-0.8%
CCc1ccc(-n2c(=S)sc3c(=O)[nH]c(SCC(=O)NC4CCCCC4)nc32)cc1,·,·,·,11.9%
Cc1ccc(CN2CCNC(=O)C2CC(=O)NCCCn2nnc3ccccc32)cc1 (stereo not given),·,·,·,6.6%
O=S(=O)(NCCc1ccccc1)c1ccc(Br)cc1,13.1µM*,13.1%,-6.3%,1.8%
FC(F)Oc1ccc(-n2cc(-c3ccccc3)[n+]3c2CCCCC3)cc1,?,-10.7%,1.17µM*,-1.1%
COc1ccc(COCC(O)CN2CCC(CN3C(=O)c4cccc5cccc(c45)C3=O)CC2)cc1OC (stereo not given),11.7µM*,?,?,4.9%[2.32 µM]
CCn1c(SCC(=O)Nc2cccc(F)c2)nc2c(c1=O)SC(C)C2 (stereo not given),2.62µM*,?,4.15µM*,-5.7%
CN1CCN(CCCNC(=O)c2ccc(CS(=O)(=O)c3ccc(Br)cc3)o2)CC1,8.28µM*,4.4%,·,-2.5%
CS(=O)(=O)N1CCN(c2ccnc3cc(Cl)ccc23)CC1,?,3.8%,2.9%[5.75 µM],3.3%
C=CCN(CC=C)c1nc2ccccc2nc1C(C#N)C(=O)OC(C)C (stereo not given),?,?,10.4µM*,-8.8%
O=C(Cc1ccsc1-c1ccccc1)NO,15.0%,10µM*,13.1µM*,-2.1%
NC(=O)c1ncn([C@@H]2O[C@H](CNC(=O)[C@H](N)CSCc3ccccc3)[C@@H](O)[C@H]2O)n1,·,4.8%,·,7.5%
CN(CC(=O)Nc1ccccc1Cl)C(=O)C1CCN(C(=O)c2ccc(F)cc2)CC1,?,9.2%,-22.8%,26.6%
CC(=O)c1cc(OC(=O)c2ccncc2)ccc1OC(=O)c1ccncc1,·,13.1%,3.6%,-0.3%
CCOC(=O)C(NC(=O)NCc1ccccc1OC)(OCC)C(F)(F)F (stereo not given),?,7.2%,0.0%,0.0%
Cc1ccc(SC2=C(Sc3ccc(C)cc3)C(=O)c3ccccc3C2=O)cc1,0.738µM*,?,0.415µM*,?
C=CCn1c(C)cc(-c2csc(NC)n2)c1C,?,?,?,-1.4%
COc1cccc(CNC(=O)C2CCN(S(=O)(=O)c3ccc(Br)s3)CC2)c1,23.2%,?,?,-9.4%
Cc1ccc(S(=O)(=O)NCC(=O)N(CC(=O)NC2CCCC2)c2ccc3c(c2)OCCO3)cc1,16.6%,1.6%,?,-11.1%
O=C1C=C(Nc2ccc(Cl)cc2)CC(c2ccc(Cl)cc2)C1 (stereo not given),?,-30.5%,9.28µM*,-3.4%
Cc1cc2c(cc(C(=O)NCc3cccnc3)n2Cc2ccc(Cl)cc2)o1,10.4µM*,·,?,-5.2%
SMILES,Pf growth 96h,HCV inh,Pf growth 48h,AMA1-RON2 inh
O=C(CS(=O)(=O)Cc1ccccc1)c1ccccc1,·,·,·,3.0%
CC(OC(=O)CN1C(=O)c2ccccc2C1=O)C(=O)NC1CCCCC1 (stereo not given),-14.0%,13.2%,2.1%,5.8%
Cc1ccc(N2NC(=O)/C(=C\c3cc4c(cc3[N+](=O)[O-])OCO4)C2=O)cc1C,0.0%,6.8%,10.4µM*,-10.2%
CCOC(=O)/C(=N/Nc1ccccc1)N1CCCc2ccccc21,?,0.2%,14.7µM*,?
Cc1cc(/C=C2/SC(=S)N(c3cccc(Cl)c3)C2=O)c(C)n1-c1cccnc1,·,2.24µM*,·,-20.5%
OCC1OCOC2C(CO)OCOC12 (stereo not given),·,17.0%,·,-3.7%
COC(=O)C1=CN(c2ccc(F)cc2)C=C(C(=O)OC)C1c1ccc(O)cc1,-0.4%,11.2µM*,9.6%[0.00184 µM],15.6%
Oc1ccccc1CNc1cccc2cccnc12,-0.6%,-11.0%,-2.4%,45.6%
O=C(CN1C(=O)NC(c2ccccc2)(c2ccccc2)C1=O)c1c[nH]c2ccccc12,-10.3%,·,11.7µM*,·
CNCc1ccccc1Sc1cccc2ccccc12,?,?,?,-11.2%
COc1ccc(C2C=C(C34CC5CC(CC(C5)C3)C4)NC(=S)N2)cc1OC (stereo not given),9.28µM*,-24.3%,?,14.7%
O=C(O)COc1ccccc1/C=C1\SC(=O)N(Cc2ccc(F)cc2)C1=O,34.0%[5.75 µM],7.2%,-7.4%,11.7%
COc1ccc(CC(=O)N(CCC2=CCCCC2)c2c(N)n(Cc3ccccc3)c(=O)[nH]c2=O)cc1,·,·,·,-5.7%
CCOC(=O)C1CCN(C(=O)CNS(=O)(=O)c2cccs2)CC1,?,7.3%,18.4%,-2.5%
O=C(O)/C=C/c1cn(Cc2ccccc2)nc1-c1cccnc1,43.9%,22.6%,34.0%,-3.7%
Cc1oc2c(CN3CCC(C)CC3)c(O)ccc2c(=O)c1-c1ccccc1,4.15µM*,5.0%,2.94µM*,0.0%
COCCCNC(=S)Nc1ccc(CC(=O)O)cc1,8.2%,11.9%,0.0%,-0.3%
C=C(C)CNC(=S)N/N=C/C1=CCC2CC1C2(C)C (stereo not given),?,?,?,26.8%
O=C(NCc1cc(C(F)(F)F)cc(C(F)(F)F)c1)C12CN(Cc3ccccc3)CC1C(c1cccc([N+](=O)[O-])c1)=NO2 (stereo not given),?,-10.8%,13.1µM*,-2.8%
CCOc1ccc(CCNC(=O)COC(=O)c2cc([N+](=O)[O-])ccc2N2CCOCC2)cc1OCC,9.28µM*,?,?,-3.3%
OCCN1CCN(c2ncnc3c2ncn3[C@H]2CN(Cc3cccc(C(F)(F)F)c3)C[C@@H](CO)O2)CC1,·,·,·,-2.3%
COc1ccc(N(CC(=O)Nc2cc(Cl)ccc2OC)S(=O)(=O)c2c(C)noc2C)cc1,9.28µM*,?,10.4µM*,-3.0%
Cc1ccc(Cl)cc1N1CCN(C(=O)CCS(=O)(=O)c2cccc3nonc23)CC1,11.7µM*,-12.2%,?,-22.4%
CC(C)(C)OC(=O)N1CCC[C@H]1C(=O)N/N=C/c1cccc2nccnc12,?,10.2%,14.7µM*,126.4%
